# Laboratory results reported in ChEMBL document CHEMBL3988442, “University of Dundee, Small-Polar-MMV Screening Library” (2021).
# Key:
# [1] = target: T1, Aspartate--tRNA(Asp/Asn) ligase (Mycobacterium tuberculosis (strain ATCC 25618 / H37Rv)) (UniProt P9WFW3); assay: Assay for Asp RNA synthetase-1 from Mycobacterium tuberculosis; format: functional; set-up: scale not given: direction of the effect not stated beside the values; details: 30 µM; note: in the data most compounds retested in dose-response had high values
# T1 sequence (whole entry): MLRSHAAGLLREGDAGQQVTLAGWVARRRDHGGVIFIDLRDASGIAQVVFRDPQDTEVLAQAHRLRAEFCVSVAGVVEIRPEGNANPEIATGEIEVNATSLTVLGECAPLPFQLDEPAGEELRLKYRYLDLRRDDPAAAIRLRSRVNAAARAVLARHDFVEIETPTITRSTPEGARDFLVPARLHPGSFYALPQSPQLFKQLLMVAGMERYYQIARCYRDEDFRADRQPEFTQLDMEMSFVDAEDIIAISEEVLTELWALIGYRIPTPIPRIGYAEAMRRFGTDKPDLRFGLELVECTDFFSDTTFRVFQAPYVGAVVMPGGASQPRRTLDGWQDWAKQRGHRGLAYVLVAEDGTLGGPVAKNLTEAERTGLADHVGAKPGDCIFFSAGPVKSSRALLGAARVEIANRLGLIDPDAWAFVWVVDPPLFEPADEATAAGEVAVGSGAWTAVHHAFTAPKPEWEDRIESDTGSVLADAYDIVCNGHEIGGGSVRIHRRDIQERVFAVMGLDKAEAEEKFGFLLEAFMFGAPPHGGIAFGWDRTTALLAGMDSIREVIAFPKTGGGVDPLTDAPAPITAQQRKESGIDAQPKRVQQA
# [2] = target: Shiga toxin 2 (Escherichia coli O157:H7) (UniProt P09385+P09386); assay: E. coli 0.157:H7 Shiga Toxin SOP - stx2 screening assay; format: functional; set-up: scale not given: direction of the effect not stated beside the values; details: 30 µM
Compound,Percent Effect [1] [%],Percent Effect [2] [%]
O=C(NCC1CCOC1)c1csc(-c2cccc(Cl)c2)n1 (centres undefined),0.759,5.81
Fc1ccc(-c2cnc(CN3CCCC3Cn3cccn3)o2)cc1 (centres undefined),-1.83,8.21
Cc1n[nH]cc1CNc1ccc2c(c1)N(C(=O)OC(C)(C)C)CCC2,6.33,-17.7
COCCN1CCC2(CC1)CN(C(=O)N(C)C)c1ccc(C)cc12,0.0764,-2.72
O=C1[C@@H]2CCN(Cc3ccoc3)C[C@@H]2OCCN1Cc1cccnc1,-0.368,-11.5
O=C(c1ccc(Cl)c(Cl)c1)N1CCCC(n2cncn2)C1 (centres undefined),-2.85,15.6
CC(=O)N(Cc1noc(C2CC2)n1)C1CCN(Cc2cccnc2)C1 (centres undefined),-2.42,12.6
CCc1nc(CN2CCCN(C(=O)C(C)n3cncn3)CC2)cs1 (centres undefined),-3.06,9.04
Cc1cc(C(=O)N2CCCC(n3ccnc3C)C2)c(C)s1 (centres undefined),-4.25,-6.7
COCCN1CCCN(C(=O)NC(C)Cn2ccnc2)CC1 (centres undefined),-1.32,-14.7
COC(=O)CCNC(=O)c1ccoc1CN1c2ccccc2CC1C (centres undefined),0.0912,-1.74
CC(C(N)=O)N(C)CCCc1cc(-c2ccccc2)no1 (centres undefined),4.08,15
CCn1c(Cn2cncn2)nnc1C1CCN(C(=O)CCSC)CC1,1.37,8.61
CC(OCC(F)(F)F)C(=O)N1CCN(S(C)(=O)=O)CC1 (centres undefined),-0.604,-10.8
Cc1ccc(-c2nnc(SCC(=O)O)n2-c2ccc(C)cc2)cc1,0.544,-4.96
Cn1cc(C[C@H]2[C@H](O)CCN2CC2CC2)cn1,-0.168,2.72
O=C(CN1CCC(C(=O)c2cc(F)ccc2F)CC1)NC1CCCC1,-0.27,-63.4
